From PubChem BioAssay (NCI)
Several values for one entry are separate records, joined by “and”; a condition that tells them apart may be missing. Identical values can stand only once. Compounds without any hit were thinned out: in the full panel of roughly 79,000, 15% have a hit. Values without a mark were called inactive. Activity calls are given as the source filed them. Cut-off read from the data, not from the text of the source: active = growth inhibition above about 70%; inactive = the rest. Where a SMILES comes first, the peptide text is derived from it. Bridges are numbered along the chain shown (N, C = ends). [ ]: non-standard residue; d: D form. Aib = CC(C)(N)C(=O)O; βAla = NCCC(=O)O

What was measured:
[1] = NCI Yeast Anticancer Drug Screen. Data for the rad50 strain (AID 155);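 note: 0% = growth of vehicle-only cultures of the same strain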; details: S. cerevisiae rad50 strain growth inhibition, stronger effect = higher value; at 50.0 µM unless noted
How it was run: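 Vehicle-treated cultures provide the reference for the growth inhibition reported for compound-exposed, repair-deficient yeast.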

[2] = NCI Yeast Anticancer Drug Screen. Data for the mec2-1 strain (AID 157); details: S. cerevisiae mec2-1 strain, stronger effect = higher value; at 50.0 µM unless noted
How it was run: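 Strain: mec2-1 (DNA repair/cell cycle alteration). Compound exposure, then growth measured; inhibition expressed relative to vehicle.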

[3] = NCI Yeast Anticancer Drug Screen. Data for the sgs1 mgt1 strain (AID 161);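 note: 0% = growth of cultures given vehicle only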; details: S. cerevisiae sgs1 mgt1 strain, stronger effect = higher value; at 50.0 µM unless noted
How it was run: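 Inhibition of yeast growth, normalised to vehicle-treated controls, is reported for a strain bearing genetic alterations in DNA damage repair.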

[4] = NCI Yeast Anticancer Drug Screen. Data for the cln2 rad14 strain (AID 165);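 note: 0% = growth equal to vehicle treated cultures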; details: S. cerevisiae cln2 rad14 strain, stronger effect = higher value; at 50.0 µM unless noted
How it was run: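 Compounds are applied to the cln2 rad14 yeast strain, and growth is then compared with that of vehicle-treated cultures to give inhibition.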

[5] = NCI Yeast Anticancer Drug Screen. Data for the bub3 strain (AID 167); details: S. cerevisiae bub3 mutant strain, stronger effect = higher value; at 50.0 µM unless noted
How it was run: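 Mutant yeast screening strain plus compound; vehicle-treated cultures serve as the 0% inhibition reference.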

[6] = NCI Yeast Anticancer Drug Screen. Data for the mlh1 rad18 strain (AID 175); details: S. cerevisiae mlh1 rad18 strain growth inhibition, stronger effect = higher value; at 50.0 µM unless noted
How it was run: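 Read-out is yeast growth inhibition, calculated against vehicle-only controls. The compound was applied to a strain engineered with DNA damage repair alterations.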

Compound	growth inhibition [1]	growth inhibition [2]	growth inhibition [3]	growth inhibition [4]	growth inhibition [5]	growth inhibition [6]
CC(Br)C(=O)NC(CC(N)=O)C(=O)O (stereo unspecified)	1.8% and -8.25%	-15.6% and -16.1%	-9.15%	4.2%	-14.7%	23% and -17.1%
OC1c2ccccc2C2c3ccccc3C1C2Cl (stereo unspecified)	43.8%	5.9%	25.8%	35.3%	-5.7%	39.8%
O=C1[C@H]2ON(c3ccccc3)C(c3ccccc3)[C@H]2C(=O)N1c1ccc(Cc2ccc(N3C(=O)[C@@H]4ON(c5ccccc5)C(c5ccccc5)[C@@H]4C3=O)cc2)cc1 (stereo partly specified)	3.1%	3.45%	12.6%	21.5%	26.5%	11.8%
COc1ccccc1C(=O)NCC1CCCN2CCCCC12 (stereo unspecified)	6.5%	-6.95%	14.9%	-6.5%	0.7%	-45.4%
O=c1c2ccccc2[nH]c(=S)n1C1CCCC1	-7.85%	-6.55%	15.1%	-19.9%	39.4%	-2.15%
CCOC(=O)c1ccc(N)nc1	-3.75%	-3.3%	5.35%	-13%	7.95%	18.6%
CCOC(OCC)c1ccc(OC)c(OC)c1	13.5%	-5.3%	8.95%	-0.1%	3.45%	9.6%
CCCCCC=C(c1cc(Cl)c(OC)c(C(N)=O)c1)c1cc(Cl)c(OC)c(C(N)=O)c1	-20.1%	-9.35%	-12.4%	-92.9%	5.5%	-13.9%
CCOC(=O)CCC(NC(=O)OCc1ccccc1)C(=O)NNC(=O)OC(C)(C)C (stereo unspecified)	30.1%	22%	36.5%	15.7%	5.15%	21.3%
CCC(C)(C)c1ccc(C(=O)OC)o1	4.1%	16.2%	-5.55%	-13.3%	-7.3%	-13.8%
CN(C)C(CCC(=O)NC(C)(C)C)CC(=O)NC(C)(C)C (stereo unspecified)	0.2%	5%	11.7%	-2.35%	6.95%	-8.65%
c1ccc(N=c2sc3ccccc3nc2Nc2ccccc2)cc1	5.65%	-37.8%	-34.4%	-64.8%	-23.3%	-48.9%
O=c1[nH]c(C(F)(F)F)c([N+](=O)[O-])c(=O)[nH]1	-40.9%	-22.4%	1.6%	-26.4%	-1.9%	-4.7%
Cc1cc(=O)n(-c2ccccc2)c(=O)[nH]1	1.2%	1.95%	1.5%	1.2%	-4.25%	-12%
CC(=O)OCCN(CCOC(C)=O)CCOC(C)=O	-8.4%	-3.5%	-3.4%	-52.3%	-3.4%	18.5%
CCC(CC)C(=O)NCCNC(=O)C(CC)CC	5.45%	-0.9%	14.2%	-30.1%	-10.6%	-17.2%
COc1ccc2c3c(ccc2c1)[C@@H]1C/C(=C(\OC(C)=O)C(F)(F)F)C(=O)[C@@]1(C)CC3	-0.85%	-4.85%	0.4%	20.8%	-11.2%	20.3%
NC(N)=N/N=C(/CC1OC(=O)c2ccccc21)c1ccc2ccccc2c1 (stereo unspecified)	-3.2%	-12.4%	-2.65%	6.5%	-16.1%	-11.9%
CC1(C)NC(=O)C(NC(=O)C(N)CC(=O)O)CCCCNC(=O)CCNC1=O (stereo unspecified) (H-DK[Aib][βAla]; lactam 2-C; configuration not given here)	-4.35%	-67.5%	-32.3%	-10.6%	6.35%	-17.9%
O=C1/C(=C/c2ccccc2)CCC2CCCCC12 (stereo unspecified)	22.1%	-0.95%	-0.8%	-24.9%	-20.1%	14.4%
O=C(Nc1ccc(Cl)cc1)C(Cl)C(Cl)c1ccc(Cl)cc1 (stereo unspecified)	-15.6%	-6.3%	-7.65%	-22.4%	9.05%	-23.1%

Compound	growth inhibition [1]	growth inhibition [2]	growth inhibition [3]	growth inhibition [4]	growth inhibition [5]	growth inhibition [6]
O=C(c1ccccc1)N1c2ccc([N+](=O)[O-])cc2Sc2cc([N+](=O)[O-])ccc21	16.7%	-3.45%	33.6%	8.35%	-10.7%	13.1%
CCOC(=O)C(F)C(=O)OCC	14.8%	-2.95%	-1%	12.1%	-4.55%	-5.4%
COc1ccc2[nH]c3c(=O)[nH]ncc3c2c1	-1.9%	-0.95%	-7.5%	-3.05%	9.8%	9.05%
C=C(NC(=O)C(=C)NC(=O)c1csc(C2=NC3c4csc(n4)C4NC(=O)c5csc(n5)C(C(C)(O)C(C)O)NC(=O)C5CSC(=N5)/C(=C/C)NC(=O)C(C(C)O)NC(=O)c5csc(n5)C3(CC2)NC(=O)C(C)NC(=O)C(=C)NC(=O)C(C)NC(=O)C(C(C)CC)NC2C=Cc3c(C(C)O)cc(nc3C2O)C(=O)OC4C)n1)C(N)=O (stereo unspecified)	11.9% and 15.1%	10.8% and -10.4%	13.8% and 18.1%	29.5% and 23.2%	34.2% and 32.5%	13.2% and 36.2%
Cc1cc2c(C(C)C)c(O)c(O)c(C=NC(C)c3ccccc3)c2c(O)c1-c1c(C)cc2c(C(C)C)c(O)c(O)c(C=NC(C)c3ccccc3)c2c1O (stereo unspecified)	18.2%	7.35%	15.3%	11.9%	30.9%	7.95%
N=C(N)c1ccc(NC(=S)Nc2ccc(C(=N)N)cc2)cc1	43.1%	21.3%	32.1%	7.35%	16.4%	31.8%
Cn1cnc2nc(Cl)nc(N)c21	0%	-4.15%	6.05%	-16.6%	7.75%	-9.4%
Cc1c(CCN2CCOCC2)c(N2CCOCC2)n2c(nc3ccccc32)c1C#N	-14.7%	-11.9%	-9.2%	1%	-16.3%	-15%
COC1OC2COc3ccccc3OC2C2C1N2C(N)=O (stereo unspecified)	7.4%	0.7%	4.5%	-6.65%	-2.85%	3.8%
C1=C(c2ccccc2)N(C2CCCCC2)C(c2ccccc2)=CN1Cc1ccccc1	45%	31.9%	69.5%	42%	50.1%	70.8% (active)
CC(C)c1cc(C(C)C)c(S(=O)(=O)N/N=C2\C=CCC(C)(C)C2)c(C(C)C)c1	41.1%	5.05%	24.1%	-47.4%	-4.7%	18.9%
OC1(c2nccc3ccccc23)CCN(CCc2ccccc2)CC1	46.5%	33.4%	55.8%	40.5%	17.9%	34.8%
ON=C(c1ccccn1)c1ccccn1	11.1%	-7.6%	7.05%	4.35%	-8.25%	3.8%
Nc1ccc(NC(=O)Nc2ccccc2)cc1	5.65%	-19.2%	-0.7%	-32.4%	-22.3%	-15.1%
COc1cc(OC)c(OC)cc1/C=C/c1nc2ccccc2s1	25.1%	20.1%	41%	18.8%	46.9%	3%
CN1C(C)(C)CC(=O)C(Br)C1(C)C (stereo unspecified)	-37.8%	-45%	-33.8%	-6.2%	-6.75%	-29.4%
C=CCOCC(O)CNCC(O)COCC=C (stereo unspecified)	-36.9%	-33.7%	-24.9%	14.3%	-31.2%	5.2%
Cc1ccc(C)c(NC(=O)c2cccc(C(=O)Nc3cc(C)ccc3C)c2)c1	-13.1%	0.45%	-4.3%	8.05%	7.95%	7%
Cc1ccc(S(=O)(=O)Nc2ccccc2-c2nc3ccc(C)cc3c(=O)o2)cc1	-5.35%	-24.7%	-7.8%	2.9%	-7.55%	-13.7%
Nc1nccs1	-0.45%	-0.65%	4.75%	9.4%	-3.15%	25.7%
